Read-out in test [1]: alkyl and aryl transferase (GSTA2), GSTA2 (gene 2939)
Kind of test: CLD_GSTA2_6hr: CellzDirect (CLD) Gene Expression Assay for alkyl and aryl transferase (GSTA2) at 6 hours (AID 2283666). The gist of the method: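 GSTA2 transcript induction at 6 h, quantified by nuclease protection (qNPA) with chemiluminescent detection, in human liver primary hepatocytes exposed to several compound concentrations with 0.2% DMSO as baseline; phase-contrast morphology annotated apparent cytotoxicity.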

Test [2] in a line: Tanguay_ZF_120hpf_TR_legacy: (Legacy) Oregon State University Tanguay Lab 120 Hour Post-fertilization zebrafish Assay for Touch Response (AID 2283667). The gist of the method:
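Readout is presence or absence of touch response in 120 hpf zebrafish larvae, assessed by brightfield observation after continuous static exposure at 28C. Final vehicle was 0.64% (vol/vol) DMSO.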

Read-out in test [3]: xenobiotic metabolism (CYP1A1), CYP1A1 (gene 1543)
Kind of test: CLD_CYP1A1_24hr: CellzDirect (CLD) Gene Expression Assay for xenobiotic metabolism (CYP1A1) at 24 hours (AID 2283673).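 Also: CYP1A1 mRNA level by quantitative nuclease protection with chemiluminescence.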 The gist of the method: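 Transcript levels were read at 24 h by qNPA chemiluminescence in human liver primary cells. Cells got daily fresh dosing at multiple concentrations (vehicle 0.2% DMSO). Induction fitted upward against DMSO; phase-contrast cytotoxicity annotated.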

Read-out in test [4]: ABC Transporter (ABCB11), ABCB11 (gene 8647)
The test is described as follows: CLD_ABCB11_24hr: CellzDirect (CLD) Gene Expression Assay for ABC Transporter (ABCB11) at 48 hours (AID 2283674; active = hit-call score of the fitted dose curve at least 0.9, where 1 is the maximum; inactive = score below 0.9). A digest of the protocol:
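ABCB11 transcript was quantified by qNPA chemiluminescence in cultured human liver hepatocytes 24 hours after dosing. Fresh dosing solutions were applied on consecutive days, against a 0.2% DMSO vehicle. Cytotoxicity was noted by phase-contrast morphology.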

Test [5] can be described thus: CLD_ACTIN_6hr: CellzDirect (CLD) Gene Expression Assay for Baseline Control (Actin) at 6 hours (AID 2283676).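 Also: active means increased actin mRNA relative to DMSO vehicle.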 The gist of the method: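 Baseline actin transcript level measured by qNPA (S1 nuclease protection, chemiluminescence) in human hepatocyte cultures 6 h after chemical exposure; 0.2% DMSO vehicle as reference, cytotoxicity noted from morphology.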
The nature of test [6]: CCTE_Padilla_ZF_144hpf_TERATOSCORE: (Legacy) CCTE's 144 Hour Post-fertilization zebrafish Assay Teratoscore, Padilla Lab (AID 2283679; active = hit-call score of the fitted dose curve at least 0.9, where 1 is the maximum; inactive = score below 0.9;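 also: zebrafish embryos with chorions exposed by immersion from 6-8 hpf to 5 dpf with daily renewal; teratogenicity score from eye scoring of death hatching and malformations at 144 hpf; higher score means more developmental defects relative to DMSO baseline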). The gist of the method:
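Larvae scored by eye at 144 hpf for death, hatching and malformations after a day in clean Hanks'. Before that, daily-renewed exposure at 80 uM (0.4% DMSO, 26C) from roughly 6-8 hpf through 5 dpf, 4 embryos per chemical.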

Read-out in test [7]: Cytochrome P450 3A4 (Homo sapiens) (UniProt P08684)
Kind of test: CLD_CYP3A4_6hr: CellzDirect (CLD) Gene Expression Assay for xenobiotic metabolism (CYP3A4) at 6 hours (AID 2283680). A digest of the protocol: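 CYP3A4 mRNA induction, 6 h after dosing of cultured primary human hepatocytes from two donors, read by quantitative nuclease protection (qNPA, chemiluminescence). Vehicle 0.2% DMSO as baseline; morphology-based cytotoxicity annotated yes/no.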

Read-out in test [8]: xenobiotic metabolism (CYP1A2), CYP1A2 (gene 1544)
The test is described as follows: CLD_CYP1A2_24hr: CellzDirect (CLD) Gene Expression Assay for xenobiotic metabolism (CYP1A2) at 24 hours (AID 2283683). A digest of the protocol: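 CYP1A2 mRNA induction measured by quantitative nuclease protection (chemiluminescent) in human primary hepatocytes 24 h after multi-concentration chemical dosing with daily fresh solutions. DMSO (0.2%) baseline; positive-direction fitting; morphology-based cytotoxicity noted.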

Read-out in test [9]: ABC Transporter (ABCB1), ABCB1 (gene 5243)
Kind of test: CLD_ABCB1_24hr: CellzDirect (CLD) Gene Expression Assay for ABC Transporter (ABCB1) at 24 hours (AID 2283684). The gist of the method: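 ABCB1 mRNA induction versus 0.2% DMSO vehicle was read by qNPA chemiluminescence at 24 h. Cultured human hepatocytes from two donor preparations received daily fresh dosing, and phase-contrast cytotoxicity calls were annotated alongside the data.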

Read-out in test [10]: Broad substrate specificity ATP-binding cassette transporter ABCG2 (Homo sapiens) (UniProt Q9UNQ0)
Kind of test: CLD_ABCG2_24hr: CellzDirect (CLD) Gene Expression Assay for ABC Transporter (ABCG2) at 24 hours (AID 2283685). The gist of the method: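 ABCG2 mRNA induction, read as gain of chemiluminescent signal over 0.2% DMSO, was measured by quantitative nuclease protection at 24 h. Cultured human liver hepatocytes were given fresh dosing solutions of test chemicals at several concentrations each day.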

Read-out in test [11]: Cytochrome P450 2B6 (Homo sapiens) (UniProt P20813)
Kind of test: CLD_CYP2B6_24hr: CellzDirect (CLD) Gene Expression Assay for xenobiotic metabolism (CYP2B6) at 24 hours (AID 2283686). A digest of the protocol:
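qNPA chemiluminescent measurement of mRNA at 24 hours in human primary hepatocyte cultures from two donor preparations, with daily fresh dosing and 0.2% DMSO vehicle as baseline. Morphology-based cytotoxicity flagged yes/no.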

Read-out in test [12]: Cytochrome P450 2C19 (Homo sapiens) (UniProt P33261)
Kind of test: CLD_CYP2C19_24hr: CellzDirect (CLD) Gene Expression Assay for xenobiotic metabolism (CYP2C19) at 24 hours (AID 2283687).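 Also: activity means mRNA induction above DMSO vehicle baseline.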 The gist of the method:
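CYP2C19 mRNA was quantified by qNPA chemiluminescence after 24 h of daily dosing of cultured human primary hepatocytes from two donors; vehicle was 0.2% DMSO, and increases over DMSO baseline were fitted.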

Read-out in test [13]: sulfotransferase (SULT2A), SULT2A1 (gene 6822)
Kind of test: CLD_SULT2A_24hr: CellzDirect (CLD) Gene Expression Assay for sulfotransferase (SULT2A) at 24 hours (AID 2283694). The gist of the method: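 mRNA is measured by qNPA: probe hybridisation, S1 nuclease digestion, chemiluminescence, in lysates from human primary hepatocytes harvested 24 h after daily dosing. Vehicle was 0.2% DMSO. Phase-contrast microscopy flagged cytotoxicity (yes/no).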

Read-out in test [14]: ABC Transporter (ABCB1), ABCB1 (gene 5243)
The test is described as follows: CLD_ABCB1_48hr: CellzDirect (CLD) Gene Expression Assay for ABC Transporter (ABCB1) at 48 hours (AID 2283695). A digest of the protocol:
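ABCB1 mRNA was measured by quantitative nuclease protection assay (chemiluminescence) 48 h after dosing. Human hepatocyte cultures from two separate donors received fresh dosing solutions daily for two days, with 0.2% DMSO as vehicle. Positive-direction fit against DMSO.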

Read-out in test [15]: glucuronosyltransferase (UGT1A1), UGT1A1 (gene 54658)
Kind of test: CLD_UGT1A1_6hr: CellzDirect (CLD) Gene Expression Assay for glucuronosyltransferase (UGT1A1) at 6 hours (AID 2283672). The gist of the method:
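UGT1A1 mRNA induction, read by quantitative nuclease protection assay, 6 h after dosing primary human hepatocytes (two donors, 0.2% DMSO vehicle). Gain of signal fitted relative to vehicle.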

Read-out in test [16]: ABC Transporter (ABCB11), ABCB11 (gene 8647)
Kind of test: CLD_ABCB11_6hr: CellzDirect (CLD) Gene Expression Assay for ABC Transporter (ABCB11) at 6 hours (AID 2283675).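 Also: hits raise ABCB11 mRNA level so AC50 marks induction.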 The gist of the method: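 Read-out was ABCB11 mRNA gain of signal by quantitative nuclease protection assay, relative to 0.2% DMSO vehicle, 6 h post-dose. Cells were primary human hepatocytes from two donors, treated across multiple concentrations; phase-contrast cytotoxicity noted yes/no.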

Read-out in test [17]: organic anion transporter (SLCO1B1), SLCO1B1 (gene 10599)
The test is described as follows: CLD_SLCO1B1_6hr: CellzDirect (CLD) Gene Expression Assay for organic anion transporter (SLCO1B1) at 6 hours (AID 2283668).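 Also: active means mRNA induction above DMSO baseline.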 The gist of the method:
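SLCO1B1 mRNA induction measured 6 h after dosing by quantitative nuclease protection with chemiluminescent read-out, in human primary hepatocyte cultures given chemicals at several concentrations (vehicle 0.2% DMSO). Increase over DMSO baseline fitted; morphology-based cytotoxicity annotated yes/no.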

Read-out in test [18]: Cytochrome P450 2C19 (Homo sapiens) (UniProt P33261)
Kind of test: CLD_CYP2C19_6hr: CellzDirect (CLD) Gene Expression Assay for xenobiotic metabolism (CYP2C19) at 6 hours (AID 2283678). The gist of the method:
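CYP2C19 transcript induction was quantified by quantitative nuclease protection assay with chemiluminescent read-out, 6 h after dosing. Cells were primary human hepatocytes from two donor preparations, given fresh dosing solutions daily in 0.2% DMSO vehicle. Activity was relative to DMSO.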

Read-out in test [19]: organic anion transporter (SLCO1B1), SLCO1B1 (gene 10599)
The test is described as follows: CLD_SLCO1B1_24hr: CellzDirect (CLD) Gene Expression Assay for organic anion transporter (SLCO1B1) at 24 hours (AID 2283690). The gist of the method: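 SLCO1B1 mRNA induction read at 24 h by quantitative nuclease protection assay (chemiluminescence), analyzed against DMSO baseline. Human hepatocyte cultures from separate donors received fresh dosing solutions daily; vehicle 0.2% DMSO; cytotoxicity flagged by phase-contrast morphology.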

Read-out in test [20]: Cytochrome P450 (CYP24A1_1), CYP24A1 (gene 1591)
The test is described as follows: LTEA_HepaRG_CYP24A1_1: Life Technologies and Expression Analysis (LTEA) Assay for Cytochrome P450 (CYP24A1_1) using HepaRG (AID 2283671; active = hit-call score of the fitted dose curve at least 0.9, where 1 is the maximum; inactive = score below 0.9). To be noted: mRNA level, 48 h; actives raise or lower the signal. A digest of the protocol:
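Cultures of human HepaRG were treated in duplicate for 48 h (0.5% DMSO vehicle, highest dose 100 uM). CYP24A1 mRNA by qRT-PCR, normalized to ACTB, GAPDH, POLR2A.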

Broadly, the AC50 is the concentration at which the activity in the assay is half-maximal.

Several values for one entry are separate records, joined by “and”; a condition that tells them apart may be missing. Equal entries are not always repeated. Inconclusive results are not listed. Activity calls are given as the source filed them. The calls were made as follows, unless noted: active = hit-call score of the fitted dose curve at least 0.9, where 1 is the maximum; inconclusive = response in the unintended direction; inactive = score below 0.9.

Chain of Broad substrate specificity ATP-binding cassette transporter ABCG2 (Homo sapiens) (Q9UNQ0 whole entry, looked up): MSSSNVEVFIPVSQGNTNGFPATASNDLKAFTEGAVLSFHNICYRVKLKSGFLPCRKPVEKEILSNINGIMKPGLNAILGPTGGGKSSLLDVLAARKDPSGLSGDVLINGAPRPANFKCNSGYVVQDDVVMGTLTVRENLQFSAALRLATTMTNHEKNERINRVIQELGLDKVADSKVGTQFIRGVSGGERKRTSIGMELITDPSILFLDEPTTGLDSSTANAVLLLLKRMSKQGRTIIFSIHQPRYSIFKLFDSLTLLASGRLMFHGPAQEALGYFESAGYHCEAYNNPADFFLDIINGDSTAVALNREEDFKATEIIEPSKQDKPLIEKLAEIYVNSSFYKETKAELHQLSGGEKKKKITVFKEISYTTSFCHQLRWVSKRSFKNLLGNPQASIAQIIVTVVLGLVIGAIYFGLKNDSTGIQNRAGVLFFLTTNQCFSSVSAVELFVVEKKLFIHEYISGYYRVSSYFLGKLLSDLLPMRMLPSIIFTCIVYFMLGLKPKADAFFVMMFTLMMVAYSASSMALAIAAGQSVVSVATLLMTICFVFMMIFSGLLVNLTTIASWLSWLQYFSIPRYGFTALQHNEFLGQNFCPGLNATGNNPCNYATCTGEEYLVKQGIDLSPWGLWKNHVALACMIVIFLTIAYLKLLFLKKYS
Chain of Cytochrome P450 2C19 (Homo sapiens) (P33261 whole entry, looked up): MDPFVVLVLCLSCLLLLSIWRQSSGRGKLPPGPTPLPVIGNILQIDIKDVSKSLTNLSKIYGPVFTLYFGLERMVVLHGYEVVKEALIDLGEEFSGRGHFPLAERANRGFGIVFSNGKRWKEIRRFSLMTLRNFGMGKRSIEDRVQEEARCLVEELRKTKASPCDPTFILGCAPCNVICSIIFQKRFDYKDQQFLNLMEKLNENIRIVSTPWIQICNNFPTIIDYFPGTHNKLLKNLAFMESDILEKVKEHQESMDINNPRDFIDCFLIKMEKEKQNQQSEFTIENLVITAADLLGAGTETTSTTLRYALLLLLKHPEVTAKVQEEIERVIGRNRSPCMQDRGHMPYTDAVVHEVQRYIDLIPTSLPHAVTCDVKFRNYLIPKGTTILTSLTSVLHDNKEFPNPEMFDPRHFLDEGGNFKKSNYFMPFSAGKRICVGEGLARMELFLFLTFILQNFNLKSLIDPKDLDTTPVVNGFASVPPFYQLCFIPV
Chain of Cytochrome P450 3A4 (Homo sapiens) (P08684 whole entry, looked up): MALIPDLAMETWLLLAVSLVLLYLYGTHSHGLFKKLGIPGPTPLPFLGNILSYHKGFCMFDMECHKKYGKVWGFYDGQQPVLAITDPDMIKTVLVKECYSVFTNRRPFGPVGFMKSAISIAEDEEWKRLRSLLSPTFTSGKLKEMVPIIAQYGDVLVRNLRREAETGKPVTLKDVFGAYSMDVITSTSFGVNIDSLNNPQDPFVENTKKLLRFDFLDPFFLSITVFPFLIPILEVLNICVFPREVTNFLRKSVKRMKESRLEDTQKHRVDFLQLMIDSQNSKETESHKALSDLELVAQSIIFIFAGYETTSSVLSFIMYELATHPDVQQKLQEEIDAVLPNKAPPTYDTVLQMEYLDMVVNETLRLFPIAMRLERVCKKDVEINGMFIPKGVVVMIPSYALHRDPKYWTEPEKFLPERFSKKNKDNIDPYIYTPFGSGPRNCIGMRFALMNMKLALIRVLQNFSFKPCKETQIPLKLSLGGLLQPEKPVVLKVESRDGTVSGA

For `Cc1nn(C)c(Oc2ccccc2)c1C=NOCc1ccc(C(=O)OC(C)(C)C)cc1`, the call in [1], in [2], in [3], in test [5], in test [7] and in [9] was inactive. Besides, the call in [10], in test [12], in test [13] and in test [14] was inactive. Further, the AC50 is 36.8 µM (active) in test [4], 0.213 µM (active) in test [6], 37.4 µM (active) in test [8] and 20 µM (active) in test [11].
For the compound `CC(C)(c1ccc(O)cc1)c1ccc(O)cc1`, the compound was called inactive in test [1], in test [15], in [3], in test [4], in test [16] and in [5]. Also, the outcome in test [7], in [9], in test [10], in test [11], in test [12] and in [13] was inactive. Further, in test [2], the AC50 is 47.4 µM (active) and 24.4 µM (active) and 46 µM (active).
In the case of `c1ccc(Nc2ccccc2)cc1`, the call in test [1], in [2], in test [17], in test [15], in [3] and in test [4] was inactive. The call in test [16], in test [18], in test [7], in test [12], in test [19] and in test [13] was inactive. Also, the AC50 in test [8] is 6.41 µM (active); in test [11] it was 6.82 µM (active).
With `CCCCOC(=O)C(C)Oc1ccc(Oc2ccc(C(F)(F)F)cn2)cc1` (stereo unspecified), the call in [1], in test [2], in test [17], in [15], in test [16] and in test [7] was inactive. Also, the result in test [10], in [11], in [12], in [13] and in [14] was inactive. In test [6], the AC50 is 16.1 µM (active).
Turning to `COCCO`, the call in test [1], in test [2], in test [20], in [4], in test [5] and in test [18] was inactive. Also, the compound was called inactive in test [7], in test [9], in test [10], in test [19], in [13] and in [14].
For `CCOC(=O)NCCOc1ccc(Oc2ccccc2)cc1`, the call in test [2], in test [17], in test [15], in test [3], in test [16] and in test [5] was inactive. Also, the compound was classed as inactive in test [18], in test [7], in test [8], in test [9], in [10] and in test [12]. Moreover, the compound was classed as inactive in test [13] and in [14]. Further, the concentration at half-maximal activity (AC50) is 15.4 µM (active) in test [6] and 12.1 µM (active) in test [11].
